Reference: PubChem BioAssay AID1159580 (chemical genetic matrix, 2015)
Out of some 5,500 compounds screened, about 2,000 (36%) were called active. Another 18% or so got no clear call; they are omitted. No stated cut-off is given here; in the data, active means normalized growth mostly below about 0.91 (no sharp cut-off); inconclusive means no clear call, values can overlap the other calls; inactive means mostly above about 0.92. The list shows a part of the results.

Experiment: chemical genetic growth profiling, strain panel (AID 1159580);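 further: tested at 20 µM; growth read once vehicle control cultures reached saturation at 30 °C; 1 = growth at the plate median or of vehicle wells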
Details: growth OD

Measured: normalized growth

NC(=O)NC1NC(=O)NC1=O (configuration not stated)
inactive: S. cerevisiae deletion strains, locus YJR075W, strain HOC1, stronger effect = lower value 1.01 | S. cerevisiae deletion strains, locus YKL009W, strain mrt4, stronger effect = lower value 0.989 | S. cerevisiae deletion strains, locus YKL068W, stronger effect = lower value 0.987 | S. cerevisiae deletion strains, locus YKL085W, strain MDH1 (second series), stronger effect = lower value 0.981 | S. cerevisiae deletion strains, locus YKL085W, strain MDH1, stronger effect = lower value 0.981 | S. cerevisiae deletion strains, locus YKL160W, strain elf1, stronger effect = lower value 0.979 | S. cerevisiae deletion strains, locus YKL190W, strain CNB1, stronger effect = lower value 0.997 | S. cerevisiae deletion strains, locus YKR001C, strain vps1, stronger effect = lower value 0.984 | S. cerevisiae deletion strains, locus YKR026C, strain gcn3, stronger effect = lower value 1 | S. cerevisiae deletion strains, locus YKR091W, strain srl3, stronger effect = lower value 1 | S. cerevisiae deletion strains, locus YLL001W, strain dnm1, stronger effect = lower value 1 | S. cerevisiae deletion strains, locus YLL026W, stronger effect = lower value 1.01 | S. cerevisiae deletion strains, locus YLL041C, strain sdh2, stronger effect = lower value 1 | S. cerevisiae deletion strains, locus YLR027C, strain aat2, stronger effect = lower value 1 | S. cerevisiae deletion strains, locus YLR039C, strain RIC1, stronger effect = lower value 1.03 | S. cerevisiae deletion strains, locus YLR058C, strain SHM2, stronger effect = lower value 0.99 | S. cerevisiae deletion strains, locus YLR102C, strain apc9, stronger effect = lower value 0.987 | S. cerevisiae deletion strains, locus YLR113W, strain HOG1, stronger effect = lower value 1.04 | S. cerevisiae deletion strains, locus YLR221C, strain rsa3, stronger effect = lower value 0.998 | S. cerevisiae deletion strains, locus YLR258W, strain gsy2, stronger effect = lower value 1 | S. cerevisiae deletion strains, locus YLR262C, strain YPT6 (second series), stronger effect = lower value 1.02 | S. cerevisiae deletion strains, locus YLR262C, strain YPT6, stronger effect = lower value 0.965 | S. cerevisiae deletion strains, locus YLR268W, strain sec22, stronger effect = lower value 0.917 | S. cerevisiae deletion strains, locus YLR320W, strain mms22, stronger effect = lower value 1 | S. cerevisiae deletion strains, locus YLR330W, strain CHS5, stronger effect = lower value 0.991 | S. cerevisiae deletion strains, locus YLR342W, strain FKS1 (second series), stronger effect = lower value 1.06 | S. cerevisiae deletion strains, locus YLR342W, strain FKS1, stronger effect = lower value 1 | S. cerevisiae deletion strains, locus YLR357W, strain rsc2, stronger effect = lower value 0.968 | S. cerevisiae deletion strains, locus YLR370C, strain arc18, stronger effect = lower value 1 | S. cerevisiae deletion strains, locus YLR371W, strain rom2, stronger effect = lower value 0.971 | S. cerevisiae deletion strains, locus YLR384C, strain iki3, stronger effect = lower value 1.01 | S. cerevisiae deletion strains, locus YLR418C, strain cdc73, stronger effect = lower value 0.965 | S. cerevisiae deletion strains, locus YML016C, strain PPZ1, stronger effect = lower value 0.987 | S. cerevisiae deletion strains, locus YML032C, strain rad52, stronger effect = lower value 0.981 | S. cerevisiae deletion strains, locus YML120C, strain ndi1, stronger effect = lower value 1.01 | S. cerevisiae deletion strains, locus YML124C, strain tub3, stronger effect = lower value 0.978 | S. cerevisiae deletion strains, locus YMR058W, strain fet3, stronger effect = lower value 1.01 | S. cerevisiae deletion strains, locus YMR078C, strain ctf18, stronger effect = lower value 0.976 | S. cerevisiae deletion strains, locus YMR125W, strain sto1, stronger effect = lower value 1 | S. cerevisiae deletion strains, locus YMR129W, stronger effect = lower value 1 | S. cerevisiae deletion strains, locus YMR205C, strain PFK2, stronger effect = lower value 0.982 | S. cerevisiae deletion strains, locus YMR223W, strain ubp8, stronger effect = lower value 1 | S. cerevisiae deletion strains, locus YMR231W, strain pep5, stronger effect = lower value 0.994 | S. cerevisiae deletion strains, locus YMR263W, strain SAP30, stronger effect = lower value 0.988 | S. cerevisiae deletion strains, locus YMR307W, strain GAS1, stronger effect = lower value 1.01 | S. cerevisiae deletion strains, locus YNL067W, strain RPL9B, stronger effect = lower value 0.982 | S. cerevisiae deletion strains, locus YNL071W, strain lat1, stronger effect = lower value 1.01 | S. cerevisiae deletion strains, locus YNL128W, strain TEP1, stronger effect = lower value 0.997 | S. cerevisiae deletion strains, locus YNL153C, strain GIM3, stronger effect = lower value 0.987 | S. cerevisiae deletion strains, locus YNL183C, strain NPR1, stronger effect = lower value 0.977 | S. cerevisiae deletion strains, locus YNL209W, strain ssb2, stronger effect = lower value 1 | S. cerevisiae deletion strains, locus YNL233W, strain BNI4, stronger effect = lower value 0.978 | S. cerevisiae deletion strains, locus YNL248C, strain rpa49, stronger effect = lower value 0.999 | S. cerevisiae deletion strains, locus YNL250W, strain rad50, stronger effect = lower value 0.981 | S. cerevisiae deletion strains, locus YNL271C, strain bni1, stronger effect = lower value 0.977 | S. cerevisiae deletion strains, locus YNL298W, strain CLA4, stronger effect = lower value 0.985 | S. cerevisiae deletion strains, locus YNL307C, strain MCK1, stronger effect = lower value 0.985 | S. cerevisiae deletion strains, locus YNL322C, strain KRE1 (second series), stronger effect = lower value 0.986 | S. cerevisiae deletion strains, locus YNL322C, strain KRE1, stronger effect = lower value 0.998 | S. cerevisiae deletion strains, locus YNR049C, strain mso1, stronger effect = lower value 1.01 | S. cerevisiae deletion strains, locus YNR052C, strain pop2, stronger effect = lower value 0.992 | S. cerevisiae deletion strains, locus YOL006C, strain TOP1, stronger effect = lower value 0.996 | S. cerevisiae deletion strains, locus YOL012C, strain htz1 0.886 | S. cerevisiae deletion strains, locus YOL147C, strain pex11, stronger effect = lower value 0.983 | S. cerevisiae deletion strains, locus YOR001W, strain rrp6, stronger effect = lower value 1 | S. cerevisiae deletion strains, locus YOR061W, strain CKA2, stronger effect = lower value 0.991 | S. cerevisiae deletion strains, locus YOR069W, strain VPS5, stronger effect = lower value 0.99 | S. cerevisiae deletion strains, locus YOR070C, strain gyp1, stronger effect = lower value 1 | S. cerevisiae deletion strains, locus YOR080W, strain dia2, stronger effect = lower value 0.993 | S. cerevisiae deletion strains, locus YOR083W, strain WHI5, stronger effect = lower value 0.992 | S. cerevisiae deletion strains, locus YOR106W, strain vam3, stronger effect = lower value 0.99 | S. cerevisiae deletion strains, locus YOR136W, strain idh2, stronger effect = lower value 0.993 | S. cerevisiae deletion strains, locus YOR144C, strain elg1, stronger effect = lower value 0.984 | S. cerevisiae deletion strains, locus YOR184W, strain ser1, stronger effect = lower value 0.967 | S. cerevisiae deletion strains, locus YOR231W, strain MKK1, stronger effect = lower value 1.03 | S. cerevisiae deletion strains, locus YOR265W, strain rbl2, stronger effect = lower value 1.03 | S. cerevisiae deletion strains, locus YOR270C, strain vph1, stronger effect = lower value 1.03 | S. cerevisiae deletion strains, locus YOR290C, strain snf2, stronger effect = lower value 1.03 | S. cerevisiae deletion strains, locus YOR316C, strain cot1, stronger effect = lower value 0.977 | S. cerevisiae deletion strains, locus YPL051W, strain arl3, stronger effect = lower value 1 | S. cerevisiae deletion strains, locus YPL055C, strain LGE1, stronger effect = lower value 1.01 | S. cerevisiae deletion strains, locus YPL078C, strain atp4, stronger effect = lower value 1 | S. cerevisiae deletion strains, locus YPL106C, strain sse1, stronger effect = lower value 0.977 | S. cerevisiae deletion strains, locus YPL240C, strain hsp82, stronger effect = lower value 1.01 | S. cerevisiae deletion strains, locus YPL241C, strain CIN2, stronger effect = lower value 0.992 | S. cerevisiae deletion strains, locus YPL256C, strain CLN2, stronger effect = lower value 1.03 | S. cerevisiae deletion strains, locus YPR119W, strain clb2, stronger effect = lower value 0.982 | S. cerevisiae deletion strains, locus YPR141C, strain kar3, stronger effect = lower value 0.98 | S. cerevisiae deletion strains, locus YPR163C, strain tif3, stronger effect = lower value 0.981 | S. cerevisiae deletion strains, locus YPR167C, strain met16, stronger effect = lower value 0.979 | S. cerevisiae deletion strains, strain wtn01, stronger effect = lower value 0.971 | S. cerevisiae strains, strain wild type, stronger effect = lower value 0.996
